Screening data: PubChem, several laboratories
Most compounds without a hit are left out; they make up all but 1.4% or so of the library.
LEDGF integ inh = blocks HIV-1 LEDGF/p75-dependent DNA integration; TR-FRET IN-LEDGF/p75 DNA integration, Eu/Cy5; inhibition, % at 3.7 µM; 370,000 compounds, 0.64% hits;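 active = inhibition above the screen-wide mean plus 3 SD, cut at about 13% in these data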;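 also: signal is the Cy5 over europium emission ratio at 671 and 618 nm; 0% = plate median of compound wells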
Casp6 inh = inhibitors of human caspase-6; P55212; purified caspase-6, Z-VEID-R110 cleavage fluorescence; inhibition, % at 12.5 µM; 350,000 compounds, 0.53% hits; AID 686996;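 active = mean inhibition across replicates at least about 35%, with every replicate also reaching that limit, limit read from the data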;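 also: 0% = median of neutral control wells and 100% = no fluorescence left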
MBD2 inh = MBD2-methylated oligo binding inhibition; Q9UBB5; TR-FRET, MBD2 binding to methylated oligonucleotide; inhibition, % at 4.4 µM; 370,000 compounds, 0.31% hits; in the data active = inhibition above about 13%
UHRF1 MBD2 ctr = blocks human UHRF1 binding to methylated DNA | inhibition, % at 4.4 µM | UHRF1 binding to methylated oligo, TR-FRET | 370,000 compounds, 0.75% hits | Q96T88; in the data active = inhibition above about 21%;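 also: UHRF1 SRA domain binding a hemimethylated CpG hairpin DNA probe; 0% = median of test compound wells and 100% = reference inhibitor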
Target sequence (Q96T88 whole entry, looked up, the tested form may be a part): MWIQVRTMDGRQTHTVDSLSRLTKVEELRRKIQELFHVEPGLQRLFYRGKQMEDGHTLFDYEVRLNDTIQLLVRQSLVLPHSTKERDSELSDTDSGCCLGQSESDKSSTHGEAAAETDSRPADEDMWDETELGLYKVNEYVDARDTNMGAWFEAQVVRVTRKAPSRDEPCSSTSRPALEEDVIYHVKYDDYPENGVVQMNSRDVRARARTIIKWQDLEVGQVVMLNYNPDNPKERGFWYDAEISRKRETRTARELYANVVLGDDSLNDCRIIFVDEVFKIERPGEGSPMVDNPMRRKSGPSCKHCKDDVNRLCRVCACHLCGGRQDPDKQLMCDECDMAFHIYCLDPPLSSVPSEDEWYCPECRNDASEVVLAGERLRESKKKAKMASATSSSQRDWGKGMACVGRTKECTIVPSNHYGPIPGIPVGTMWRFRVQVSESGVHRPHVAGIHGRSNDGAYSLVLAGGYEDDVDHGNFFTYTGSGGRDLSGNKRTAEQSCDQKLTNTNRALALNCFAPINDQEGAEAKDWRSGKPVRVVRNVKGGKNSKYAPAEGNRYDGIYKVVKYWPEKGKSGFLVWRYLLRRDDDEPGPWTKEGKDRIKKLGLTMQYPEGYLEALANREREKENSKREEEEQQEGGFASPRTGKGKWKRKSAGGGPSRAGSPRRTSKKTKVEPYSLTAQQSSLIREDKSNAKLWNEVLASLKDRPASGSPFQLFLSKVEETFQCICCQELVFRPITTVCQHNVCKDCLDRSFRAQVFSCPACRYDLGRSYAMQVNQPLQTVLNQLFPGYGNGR
The depositor's hits bear a star.

How did Cc1cc(C)n2cc(CSc3nnc(N)s3)nc2n1 do in these assays?
LEDGF integ inh: 9; MBD2 inh: 7; UHRF1 MBD2 ctr: 22*

How did CCC(=O)N1CC2(C1)[C@H](c1ccccc1)[C@@H](CO)N2CC1CCOCC1 do in these assays?
Casp6 inh: 1

What do the screens show for `Cc1nn(-c2ccccc2)c2c1P(=O)(O)/C(=C1\N(C)c3ccccc3C1(C)C)C=N2`?
LEDGF integ inh: -1; Casp6 inh: 40*; MBD2 inh: -2; UHRF1 MBD2 ctr: -1

What do the screens show for `Cc1cc(Cl)ccc1OCCCC(=O)OCC(=O)c1c(N)n(C)c(=O)n(C)c1=O`?
LEDGF integ inh: 1; Casp6 inh: 1; MBD2 inh: 7; UHRF1 MBD2 ctr: 0

What do the screens show for `Cc1noc(C)c1COc1ccccc1C(=O)NC(C)c1ccc(Cl)cc1` (configuration not stated)?
LEDGF integ inh: -3; Casp6 inh: 4; MBD2 inh: 0; UHRF1 MBD2 ctr: 32*

Results for Cc1noc(C)c1S(=O)(=O)N(C)C[C@@H]1Oc2c(NC(=O)c3ccc(-c4nccs4)cc3)cccc2C(=O)N([C@@H](C)CO)C[C@@H]1C ?
Casp6 inh: -1

Results for CCc1ccc2cccc3c2c1N=CN3C ?
LEDGF integ inh: -11; Casp6 inh: 61*; MBD2 inh: -8; UHRF1 MBD2 ctr: -4

What do the screens show for `Cc1ccc(C)c(OCCC(=O)N2CCN(S(=O)(=O)c3cc(F)ccc3F)CC2)c1`?
LEDGF integ inh: 2; Casp6 inh: 45*; MBD2 inh: -3; UHRF1 MBD2 ctr: 3

Results for COc1cccc(C(=O)Nc2ccc3c(c2)OC[C@H](C)N(C)C[C@H](C)[C@@H](OC)CN(C)C3=O)c1 ?
Casp6 inh: -1

How did O=C(Cn1c(NCCO)nc2ccccc21)c1cccs1 do in these assays?
LEDGF integ inh: 1; MBD2 inh: 0; UHRF1 MBD2 ctr: -1

How did CC1(C)CC(=O)C(C=Nc2cccnc2/N=C/C2=C(O)CC(C)(C)CC2=O)=C(O)C1 do in these assays?
LEDGF integ inh: -1; Casp6 inh: 41*; MBD2 inh: -4; UHRF1 MBD2 ctr: -3

What do the screens show for `Cc1ccc(SC2CCN(C(=O)C3CCC(=O)N(C4CC4)C3)CC2)cc1` (configuration not stated)?
LEDGF integ inh: 2; Casp6 inh: -3; MBD2 inh: 7; UHRF1 MBD2 ctr: 22*

How did Cc1ccc(S(=O)(=O)/N=C2\C=C(NS(=O)(=O)c3ccccc3)C(=O)c3ccccc32)cc1 do in these assays?
LEDGF integ inh: 16*; Casp6 inh: 24; MBD2 inh: -21; UHRF1 MBD2 ctr: -6

Results for CN1[C@H](C(=O)N2CCCCC2)[C@@H](CO)[C@@H]2Cn3c(ccc(/C=C/c4ccccc4)c3=O)[C@@H]21 ?
Casp6 inh: 0

Results for O=[N+]([O-])c1cc([N+](=O)[O-])c2cccnc2c1Oc1ccccc1O ?
LEDGF integ inh: -4; Casp6 inh: 45*; MBD2 inh: -13; UHRF1 MBD2 ctr: -9

How did CCCS(=O)(=O)N1CCN(Cc2ccco2)CC1 do in these assays?
LEDGF integ inh: 3; MBD2 inh: -2; UHRF1 MBD2 ctr: 25*

Results for O=C(N/N=C/c1cc(O)ccc1Br)c1cccnc1 ?
LEDGF integ inh: -11; Casp6 inh: -9; MBD2 inh: 1; UHRF1 MBD2 ctr: -2

How did CS(=O)(=O)c1ccc(Nc2nc(C(N)COCc3ccccc3)cs2)cc1 (configuration not stated) do in these assays?
LEDGF integ inh: -2; Casp6 inh: 46*; MBD2 inh: 0; UHRF1 MBD2 ctr: 4

Results for Cc1ccc(C)n1-c1cc([N+](=O)[O-])ccc1-n1ccnc1 ?
LEDGF integ inh: -1; Casp6 inh: 2; MBD2 inh: -1; UHRF1 MBD2 ctr: -1

Results for CC(C)C[C@@H](CNCC(=O)[C@H](Cc1c[nH]c2ccccc12)NC(=O)c1[nH]cnc1C(=O)N[C@@H](C)CN)NC(=O)c1nc[nH]c1C(=O)N[C@@H](C)C(=O)O ?
LEDGF integ inh: 1; Casp6 inh: 4; MBD2 inh: 8; UHRF1 MBD2 ctr: 22*

How did CCCCNC(=O)Nc1cc(C)on1 do in these assays?
LEDGF integ inh: -1; MBD2 inh: 1; UHRF1 MBD2 ctr: 0
